# High-throughput results deposited in PubChem BioAssay by National Center for Advancing Translational Sciences (NCATS).
# In the library only some 8.2% were active in any assay of this set; here they are far more common.
# KB-3-1 tox: qHTS assay for MDR1-selective chemotherapeutics: Primary screen using the parental adenocarcinoma cell KB-3-1. Potency, µM (titrated, usually from 46.1 µM), actives largely listed as cytotoxic. 1.4% of 400,000 active. KB-3-1 viability, CellTiter-Glo ATP luminescence, 72 h. AID 1347075, 2019; also: % is scaled to controls: 0 for no effect and ±100 for the full control effect; nearly all actives have a fitted effect of over 60% in size
#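 72 h, 37 °C compound treatment of KB-3-1 parental cells; CellTiter-Glo added, 10 min, luminescence read. Data corrected against DMSO-only plates and normalized before curve fitting.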
# MCF10A rerep: A quantitative high throughput screen for small molecules that induce DNA re-replication in MCF 10a normal breast cells; MCF 10A DNA re-replication, Hoechst nuclear intensity, 48 h; Potency, µM (highest dose often 46.1 µM), inactives show at the highest dose activity, positive = re-replication, most hits filed as activators; 2.9% of 350,000 active; also: % of control where 0% means no effect; nearly all actives have a fitted effect of over 50% in size
# SW480 rereplic: A quantitative high throughput screen for small molecules that induce DNA re-replication in SW480 colon adenocarcinoma cells | SW480 DNA re-replication, Hoechst DNA content imaging, 48 h | Potency, µM (doses to about 46.1 µM), without a hit: top-dose re-replication activation, usual class: activators | 1.8% of 340,000 active | AID 624297, 2012; also: % of control where 0% means no effect; nearly all actives have a fitted effect of over 55% in size
#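 Readout is total intensity of Hoechst-stained nuclei, excited at 405 nm and collected at 500-530 nm. Compound treatment lasted 48 hr at 37 C in 5% CO2 before staining.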
# ELG1 DNA repair: qHTS screen for small molecules that inhibit ELG1-dependent DNA repair in human embryonic kidney (HEK293T) cells expressing luciferase-tagged ELG1. HEK293T ELG1-luciferase reporter, luminescence, 16 h; DNA damage induced by 5-fluorouridine. Potency, µM (series often up to 46.1 µM), for the others: at the highest dose activity change, negative = inhibition, hits mostly inhibitors. 2.3% of 330,000 active; also: % is scaled to controls: 0 for no effect and ±100 for the full control effect; nearly all actives have a fitted effect of over 55% in size
#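 5-Fluorouridine DNA damage + compound/DMSO, 2,000 cells/well, 16 h, 37 °C/5% CO2. ONE-Glo, 30 min RT, luminescence. Readout = decrease in reporter signal.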
# KB-V1 MDR tox: qHTS assay for MDR1-selective chemotherapeutics: Primary screen using the drug-selected MDR subline cells KB-V1; Potency, µM (doses to about 46.1 µM), actives largely listed as cytotoxic; KB-V1 MDR cells viability, CellTiter-Glo, 72 h; AID 1347076, 2019; 3.4% of 400,000 active; also: % is scaled to controls: 0 for no effect and ±100 for the full control effect; nearly all actives have a fitted effect of over 60% in size
#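 Compound-treated KB-V1 multidrug-resistant cells, 72 h, 37 degrees C; viability by CellTiter-Glo. Fitted qHTS curves give the values.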
# An asterisk follows results filed as active; i = inactive; u = inconclusive; x = not tested or not shown; ! = a repeat was not active; [ ] = remark or other dose. Calls follow the shape of the dose curve; as a rule, active = well fitted curve in the direction sought with a large enough effect; inconclusive = small, poorly fitted or top-dose-only effect, or another doubt; inactive = no such curve, though single readings can be large; an effect the other way counts as inactive or inconclusive. Potency is read from the fitted curve at half-maximal effect.
SMILES,KB-3-1 tox,MCF10A rerep,SW480 rereplic,ELG1 DNA repair,KB-V1 MDR tox
COC(=O)CNC(c1ccccc1)c1cc(Br)ccc1NC(=O)c1cc(OC)c(OC)c(OC)c1 (centres undefined),i,x,x,x,i
COc1cc(OC)cc(C(=O)NCC(=O)Nc2ccc(C)c(Cl)c2)c1,i,16%,-1%,11%,i
c1coc(CNc2c3c(nc4ccccc24)CCC3)c1,u,18µM*,u,-17%,u
CCOC(=O)c1ccc(S(=O)(=O)N2CCN(CC(O)COc3ccc(C#N)cc3)CC2)cc1 (centres undefined),i,0%,5%,-11%,i
CC(=O)N1CCN(C(=O)COC(=O)COc2ccc(C#N)cc2)CC1,i,-7%,-68%,9%,i
COc1ccc(OC)c(CN2CCC(CNC(=O)Nc3cccc(Cl)c3)CC2)c1,u,2%,4%,-25%,u
CCOC(=O)c1ccc(NC(=O)Cn2ncc(Cl)c(Cl)c2=O)cc1,u,2.6µM*,2.6µM*,u,u
CCOc1cc2nc(-c3ccc(OC)c(OC)c3)nc(NCCCN3CCOCC3)c2cc1OC,i,12µM*,u,u,u
N#Cc1cc2c(=O)n3ccccc3nc2n(-c2ccc(Cl)cc2)c1=O,i,0.52µM*,u,-7%,i
CCOc1ccc(C2=Nn3c(nnc3-c3ccc(OC)cc3)SC2)cc1,2.9µM*,u,5.8µM*,u,3.3µM*
COc1ccc(CN2C(=O)C(CC(=O)NCc3ccco3)CC(C(=O)N3CCOCC3)=C2C)cc1 (centres undefined),i,x,x,x,u
CC(=O)OC[C@H]1O[C@@H](n2ncc(=O)[nH]c2=O)[C@H](OC(C)=O)[C@@H]1OC(C)=O,3.3µM*,-12%,u,u,8.2µM*
O=C(NNc1nc(-c2ccc(Cl)cc2)cs1)c1ccco1,u,u,u,u,21µM*
O=[N+]([O-])c1ccc2oc(C(O)c3cccc(Cl)c3)cc2c1 (centres undefined),i,u,16%,-1%,i
CCOC(=O)c1cc2c(=O)n3ccccc3nc2n(C(C)C)c1=NC(=O)c1ccco1,i,7.3µM*,7.3µM*,3%,u
Cc1cc(C)c2c(c1)/C(=N/NC(=O)c1cc(C)oc1C)CCC2,i,u,2.9µM*,12%,i
Cc1nc(NC(C)C)c2cnn(CCc3ccccc3)c2n1,i,21µM*,4%,u,u
Cn1c(=O)n(C)c2cc([N+](=O)[O-])c(N3CCN(C(=O)c4ccccc4Cl)CC3)cc21,23µM*,-8%,-18%,u,16µM*
Cc1cc(NC(=O)c2ccc3nc(-c4ccccc4)c(-c4ccccc4)nc3c2)no1,i,9.2µM*,u,-10%,u
Cn1c(=O)c2[nH]c(C3CCCC3)nc2n(C)c1=O,i,-23%,20%,x,i
O=c1cc(-c2ccccc2)nc(Cc2c(Cl)cccc2Cl)[nH]1,i,3%,-9%,6%,i
CC1(C)CC(=O)c2c(O)cc(OCC(=O)Nc3ccc(S(N)(=O)=O)cc3)cc2O1,i,3%,-1%,u,i
O=S(=O)(Nc1ccc(-c2nc3cccnc3s2)cc1)c1cccs1,i,6.5µM*,5%,u,i
CCc1cc(=O)oc2cc(C)c(CN3CCCCC3)c(O)c12,i,23%,-5%,11%,16µM*
O=C(CSc1nc2ccccc2c(=O)n1-c1ccc(F)cc1)NCc1ccco1,i,8%,-3%,0%,12µM*
SMILES,KB-3-1 tox,MCF10A rerep,SW480 rereplic,ELG1 DNA repair,KB-V1 MDR tox
COc1ccc(NC(=O)CN2C(=O)COc3ccc(S(=O)(=O)Nc4ccccc4)cc32)cc1,i,x,x,x,i
CCc1ccc(NC(=O)Cn2c(SCc3ccc(C)cc3)nc3ccncc32)cc1,i,x,x,x,i
C=CCn1c(SCC(=O)N(CCOC)c2c(N)n(CCCC)c(=O)[nH]c2=O)nnc1-c1ccc(Cl)cc1,i,5%,-103%,11%,i
Cc1ccc(C(=O)Nc2ccc(Cl)cn2)cc1S(=O)(=O)N1CCOCC1,i,7%,-1%,u,u
COc1ccccc1N1CCN(C(=O)c2[nH]c(C(F)(F)F)nc2-c2ccccc2)CC1,5.8µM*,x,x,x,u
COc1ccc(OC)c(CCNC(=O)Cn2nc(C)c3c(C)n(-c4ccc(C)cc4)nc3c2=O)c1,u,-2%,-24%,u,8.2µM*
Cc1cc(-c2cccs2)c2c(N)c(C(=O)c3ccc4c(c3)OCO4)sc2n1,u,15µM*,1.3µM*,u,6.5µM*
COc1ccc(N2CCN(CC(O)COc3ccccc3C(C)(C)C)CC2)cc1 (centres undefined),i,x,x,x,i
O=C(OCc1cccc(Cl)c1)c1cc([N+](=O)[O-])ccc1N1CCOCC1,u,u,u,-18%,u
CCN(c1ccccc1)S(=O)(=O)c1ccc(C(=O)Nc2nnc(C3CC3)o2)cc1,u,1%,u,10µM*,7.3µM*
COc1ccc(Cn2c(C(=O)O)c(CNCc3cccs3)c3ccc(C)cc32)cc1,u,x,x,x,i
COc1cc(OC)cc(-c2nc3ccccc3c(=O)n2OC(=O)c2ccc(Br)cc2)c1,i,-9%,u,-25%,u
CCOC(=O)CSc1nc(N)c(C#N)c(-c2cccs2)c1C#N,i,-3%,2%,3%,i
c1ccc(Oc2c3ccccc3nc3ccccc23)cc1,u,18µM*,u,-13%,u
CCSc1cnn(-c2ccccc2)c(=O)c1Cl,i,u,u,x,i
CC(C)Oc1ccc(C(=O)N2CCC(c3nc4ccccc4s3)CC2)cc1,i,x,x,x,i
CCOC(=O)CC1(CCc2ccccc2)Oc2ccccc2N1S(=O)(=O)c1ccc(C)cc1 (centres undefined),18µM*,x,x,x,u
O=C(Nc1nc(-c2cc(Cl)sc2Cl)cs1)c1ccc(Br)s1,21µM*,u,-7%,0%,u
CCC(=O)N1CCc2cc(Br)cc(S(=O)(=O)CCC(=O)Nc3ccc(CC)cc3)c21,i,x,x,x,i
O=C(C[C@H]1C/C=C\CC[C@H](Cc2ccc(F)cc2)C(=O)O[C@@H](c2ccccc2)CNC1=O)N[C@@H](CO)Cc1ccccc1,u,u,-2%,9.2µM*,i
